Laboratory results from the supplement of paper PMC3334620.
The full ranking holds about 33,000 sequences; the median of “E-score (-0.5 to 0.5)” is about -0.056, and the highest 2% start at about 0.38. The sample as a whole holds a higher share of the highest values than the screen did.

Each sequence was assayed against Stb4 (UniProt P50104) (assay: PBM E-score (8-mer binding enrichment) (E-score (-0.5 to 0.5)); higher = stronger / more preferred TF binding). Details: protein concentration: 200 nM; construct: GST-DNA-binding domain.
UniProt P50104, sequence (P50104 whole entry, the tested form may be a part): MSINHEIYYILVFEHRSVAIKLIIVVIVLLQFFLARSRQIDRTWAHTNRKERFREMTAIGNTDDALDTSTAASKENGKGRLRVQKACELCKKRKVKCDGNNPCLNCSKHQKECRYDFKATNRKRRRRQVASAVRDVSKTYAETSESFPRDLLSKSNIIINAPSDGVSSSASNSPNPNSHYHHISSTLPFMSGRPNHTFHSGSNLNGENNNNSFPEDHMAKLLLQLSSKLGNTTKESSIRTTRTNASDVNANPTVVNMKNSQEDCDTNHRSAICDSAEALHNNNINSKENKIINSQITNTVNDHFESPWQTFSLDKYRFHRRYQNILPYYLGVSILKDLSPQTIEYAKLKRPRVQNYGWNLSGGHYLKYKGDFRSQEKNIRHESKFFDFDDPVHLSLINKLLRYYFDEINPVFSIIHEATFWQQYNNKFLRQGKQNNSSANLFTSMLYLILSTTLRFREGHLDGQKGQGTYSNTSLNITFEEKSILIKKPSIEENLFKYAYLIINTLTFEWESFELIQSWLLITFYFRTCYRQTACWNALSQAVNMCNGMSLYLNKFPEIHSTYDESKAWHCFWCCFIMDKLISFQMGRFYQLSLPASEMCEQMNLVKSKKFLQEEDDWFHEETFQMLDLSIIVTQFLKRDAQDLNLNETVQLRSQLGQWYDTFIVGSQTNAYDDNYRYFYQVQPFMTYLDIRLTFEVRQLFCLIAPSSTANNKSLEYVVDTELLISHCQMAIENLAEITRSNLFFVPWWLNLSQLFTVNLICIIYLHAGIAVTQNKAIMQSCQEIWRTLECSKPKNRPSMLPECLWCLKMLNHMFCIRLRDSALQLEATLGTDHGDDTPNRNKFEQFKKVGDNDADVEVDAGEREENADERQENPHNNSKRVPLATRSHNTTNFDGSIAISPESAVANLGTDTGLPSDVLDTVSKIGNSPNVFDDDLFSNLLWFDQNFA
Experimental: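 Universal 'all 10-mer' protein binding microarrays (Agilent AMADID 015681) probed with GST-tagged S. cerevisiae TFs (full-length or DBD) made by in vitro transcription/translation (PURExpress), about 100-200 nM. Bound TF was detected with fluorescent anti-GST. Each ungapped 8-mer (which stands for itself and its reverse complement) is scored by the PBM enrichment score (E-score), a modified Wilcoxon-Mann-Whitney statistic from -0.5 to +0.5, computed with the Universal PBM Analysis Suite. Scale: above 0.35 generally sequence-specific binding.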

Row | Sequence | PBM E-score
1 | AGTTAGGA | -0.167
2 | CGGAGCCG | 0.352
3 | GGAACCGA | 0.343
4 | AATGAGAA | -0.0737
5 | GATTATCA | 0.0201
6 | GCCATTCC | 0.127
7 | GCTCGGCA | 0.443
8 | AGGATAGC | 0.206
9 | GTGCCAGA | -0.31
10 | CCGAACGA | 0.379
11 | CACTGTGA | -0.018
12 | TGCCGAAA | 0.444
13 | TAACCGAA | 0.431
14 | CCGGGAAC | 0.381
15 | CGTTCCGA | 0.451
16 | GAGCACTC | 0.09
17 | ATTGACCC | 0.0534
18 | CGCGAGGC | 0.0155
19 | ATCTTCCG | 0.436
20 | GACCTGTA | -0.0511
21 | ACCACCCT | -0.162
22 | CGGAACCC | 0.359
23 | AGCTCGTA | -0.189
24 | CGGGGATC | 0.279
25 | GTCGCAGA | -0.195

Row | Sequence | PBM E-score
26 | CCCGCATC | 0.101
27 | GATCGGTA | 0.407
28 | ATCCGACG | 0.452
29 | AACTTAGT | 0.0161
30 | CCACCGCG | -0.00158
31 | ACATCAAA | -0.0159
32 | CCTCTTAA | -0.0505
33 | CTTTTCAC | -0.191
34 | ACTCCGAC | 0.32
35 | CCGAGTCC | 0.403
36 | GCCATAAC | -0.211
37 | ACTTCGCA | -0.156
38 | TAGCCAAA | 0.0424
39 | TCCGAGCA | 0.458
40 | ATCCGGAT | 0.459
41 | GTGCCAAA | -0.0603
42 | AATATCCG | 0.452
43 | CGACTCGC | -0.0581
44 | GATGTGGC | -0.0114
45 | GCCGAACA | 0.393
46 | CTCTCGTC | -0.0633
47 | CTCAGATC | -0.103
48 | CAGGTGTA | -0.327
49 | GCATCCTA | -0.163
50 | GGATCACA | 0.228

Row | Sequence | PBM E-score
51 | CATTCTCA | 0.0317
52 | CCATGCGG | -0.0615
53 | ACCGAGCG | 0.38
54 | CACCTCGA | -0.0678
55 | ACCTTCGA | -0.171
56 | ACTAGGAC | -0.0716
57 | GTTCCGGA | 0.435
58 | ATACGAGC | -0.141
59 | CACGGATG | 0.338
60 | AGAGTTAC | -0.165
61 | AACTTGCC | 0.139
62 | CCCATTCA | -0.0249
63 | AGAGTGCG | -0.164
64 | AGCCGACC | 0.293
65 | ACATCGAC | -0.0835
66 | CCGAGCTA | 0.424
67 | CCGCGATC | 0.142
68 | ACTTGACA | -0.05
69 | ACGGGAAG | 0.232
70 | CGCCCGGA | 0.328
71 | ACGCCGAG | 0.352
72 | AATCATAA | -0.089
73 | CCCGGAGG | 0.206
74 | CCGCAGTC | 0.112
75 | ATCCGGCA | 0.38

Row | Sequence | PBM E-score
76 | AAAAGGGC | -0.141
77 | GTCGGATA | 0.463
78 | CGCGGGAG | 0.172
79 | AGGTTCGA | -0.0841
80 | CGGAAAAA | 0.446
81 | AAGCTTGC | -0.209
82 | GGATCCGA | 0.459
83 | ATTGCCGG | 0.301
84 | ACGAGCTC | 0.0375
85 | CATGCCAA | -0.257
86 | CCGGAACA | 0.431
87 | AACTTCTC | 0.0267
88 | TACATCCA | -0.202
89 | GATGCGGC | 0.0547
90 | CGAGAAGA | 0.0362
91 | GCGACCCA | -0.00585
92 | ATATGGCG | 0.0558
93 | CGGGTACC | 0.312
94 | AGATCCCT | -0.226
95 | GACCCATC | 0.0784
96 | ACACGGAA | 0.338
97 | AGCCAGAT | 0.0138
98 | CATACAGA | -0.0776
99 | AGGATGGA | 0.0445
100 | ACGACCCG | 0.251

Row | Sequence | PBM E-score
101 | AATCTATC | -0.0505
102 | CATATCCA | -0.178
103 | CACACCCG | 0.3
104 | ATTTTCCA | -0.0573
105 | AGCGGATG | 0.275
106 | GAACGGTC | 0.148
107 | CCTCGCGC | -0.0639
108 | CTCTTTGA | -0.285
109 | GCCGAATA | 0.427
110 | CCACTCCA | -0.146
111 | CGCGGAAA | 0.316
112 | ATCGGCTA | 0.403
113 | ACTCGGCC | 0.232
114 | GCCTGCAA | -0.18
115 | CCCGAAGC | 0.371
116 | ACCCTCGA | -0.165
117 | TGCGAACA | -0.144
118 | ACGAGCGC | -0.0806
119 | ACGAGATA | -0.184
120 | CTCGGCAA | 0.458
121 | GTCTCCGA | 0.352
122 | ACCCGATG | 0.399
123 | AACTCCGA | 0.412
124 | ACTTCCTG | -0.0685
125 | CTGCAAAG | -0.28

Row | Sequence | PBM E-score
126 | GTTCGGGA | 0.453
127 | CGCATCCC | -0.0101
128 | AGACGGGA | 0.174
129 | CCCGGATC | 0.385
130 | AGTCCGAC | 0.11
131 | CAGCGGTC | -0.186
132 | CAAAATTC | 0.165
133 | CGGGCCCG | 0.419
134 | CGTTAGCA | -0.0245
135 | CAGGGGCG | -0.182
136 | CTGACTGA | -0.239
137 | CGCTGAAC | 0.00896
138 | ACCCGGGT | 0.41
139 | GGCGGATA | 0.374
140 | CTGAACCA | -0.197
141 | GTCCGGAC | 0.283
142 | AATTTCGG | 0.393
143 | CCTCCGGA | 0.307
144 | CTTGCAGC | -0.153
145 | CTGCCGCA | 0.0287
146 | GAGGAATC | -0.07
147 | CCCGCCAG | 0.0645
148 | CCAGCCGA | 0.322
149 | GACCCGCC | 0.0652
150 | CTCGGAAG | 0.48

Row | Sequence | PBM E-score
151 | CCACCCGA | 0.379
152 | TAGATGCA | -0.222
153 | AGGGGAGA | -0.0188
154 | TTCTACAA | -0.129
155 | CACGCCAG | -0.0642
156 | AGGAGAAC | -0.179
157 | ATAACGCA | -0.0729
158 | GACCGGAA | 0.316
159 | CTCGGCAG | 0.444
160 | CCCTGACC | 0.0155
161 | ATCCGCAT | 0.348
162 | GATTCCGC | 0.222
163 | CTCGGCGA | 0.397
164 | CTCCGATC | 0.229
165 | ATCACGAC | -0.123
166 | CTCAGATA | -0.00864
167 | ACAACCTC | -0.114
168 | GTCAAAAC | -0.0364
169 | ATGATCCC | 0.157
170 | CGTCGGAG | 0.275
171 | CATCCAGG | -0.178
172 | CATCACCC | 0.123
173 | ACACCGGG | 0.213
174 | GCTATAGC | -0.096
175 | CCGAAGAC | 0.374

Row | Sequence | PBM E-score
176 | GTCGGACA | 0.22
177 | ACGGGAGA | 0.12
178 | GCTGACGA | -0.346
179 | CCCAATCC | 0.0104
180 | CGGAAACG | 0.384
181 | CGATTTGA | -0.0548
182 | CCGAGGGA | 0.386
183 | AGTTAGAG | -0.174
184 | TGCGAGAA | -0.132
185 | CACCTCCA | -0.167
186 | CCCCGAAG | 0.354
187 | GATCCCGC | 0.225
188 | GGATCGGA | 0.402
189 | ATGCCGCA | 0.0956
190 | ACCGGATA | 0.388
191 | GCCCTGCC | 0.0895
192 | CCGGCCAA | 0.271
193 | CATCTGTC | 0.0312
194 | GGGAACGA | 0.0562
195 | CGGCGGAA | 0.408
196 | ATCCGAAT | 0.48
197 | AAGGGCAA | 0.158
198 | AGGACCGC | -0.0222
199 | ATGTTCGG | 0.392
200 | CCCGAACG | 0.378

Row | Sequence | PBM E-score
201 | ATGTAAAG | -0.162
202 | ACTCAGTG | -0.208
203 | CAATGCGG | 0.0433
204 | CAATTTGA | -0.046
205 | CGTTCGGC | 0.368
206 | CTGGCTGC | -0.108
207 | ACCGAGAT | 0.407
208 | CGGAAGGA | 0.397
209 | ACATTGAT | 0.0749
210 | AGTTTGGG | -0.172
211 | ACCCGCTA | 0.151
212 | CGGATAAC | 0.452
213 | CGGATCAA | 0.401
214 | ACCATCCT | -0.249
215 | AACCACAG | -0.177
216 | CCCGTCGA | 0.102
217 | AAGGATAG | 0.00922
218 | TCGGCAGA | 0.41
219 | ACCATCCG | 0.406
220 | GTCTCGAA | -0.255
221 | GCGAAGTA | -0.0361
222 | CCGACCCG | 0.407
